From PubChem BioAssay (NCI)
About 79,000 compounds went through this panel and 15% of them were active in at least one assay; those are over-represented in the sample as a whole. Calls of active or inactive are those of the source. Rule as the data show it: active = growth inhibition above about 70%; inactive = the rest.

Key:
[1] = NCI Yeast Anticancer Drug Screen. Data for the wt1 strain (AID 149);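 also: 0% = growth of vehicle-treated wt1 cultures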; details: S. cerevisiae wt1 strain (SPY 50644) growth inhibition, stronger effect = higher value
How it was run: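 Measured: growth of wt1 yeast under compound versus vehicle treatment, reported as inhibition.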

[2] = NCI Yeast Anticancer Drug Screen. Data for the rad50EPP+ strain (AID 151);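 also: 0% = growth of vehicle-treated control cultures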; details: S. cerevisiae rad50 mutant strain, stronger effect = higher value
How it was run: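 rad50EPP+ yeast treated with test compounds. Readout: growth vs vehicle control.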

[3] = NCI Yeast Anticancer Drug Screen. Data for the mgt1 strain (AID 153); details: S. cerevisiae mgt1 mutant growth inhibition, stronger effect = higher value
How it was run: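 Growth inhibition relative to vehicle controls was scored for the mgt1 yeast strain after compound exposure.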

[4] = NCI Yeast Anticancer Drug Screen. Data for the rad50 strain (AID 155);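 also: 0% = growth of vehicle-only cultures of the same strain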; details: S. cerevisiae rad50 strain growth inhibition, stronger effect = higher value
How it was run: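 Growth of the mutant yeast was measured after compound exposure and referenced to vehicle-treated cultures.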

[5] = NCI Yeast Anticancer Drug Screen. Data for the mec2-1 strain (AID 157); details: S. cerevisiae mec2-1 strain, stronger effect = higher value
How it was run: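 Growth inhibition is read against vehicle-treated controls after compound exposure of the mec2-1 yeast strain, which is defective in DNA damage repair or cell cycle control.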

[6] = NCI Yeast Anticancer Drug Screen. Data for the rad14 strain (AID 159);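 also: 0% = growth of vehicle-treated control cultures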; details: S. cerevisiae rad14 strain growth inhibition, stronger effect = higher value
How it was run: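 Here, inhibition of yeast growth was measured after compound exposure, using a strain with a genetic defect in DNA damage repair and vehicle-treated cultures as the reference.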

[7] = NCI Yeast Anticancer Drug Screen. Data for the sgs1 mgt1 strain (AID 161);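 also: 0% = growth of cultures given vehicle only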; details: S. cerevisiae sgs1 mgt1 strain, stronger effect = higher value
How it was run: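 Growth of a repair-deficient yeast mutant was monitored after compound treatment and expressed as inhibition relative to vehicle-treated cultures.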

[8] = NCI Yeast Anticancer Drug Screen. Data for the CLN2oe strain (AID 163);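 also: 0% = growth of vehicle-only control cultures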; details: S. cerevisiae CLN2oe strain, stronger effect = higher value
How it was run: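 Compound-treated yeast; growth vs vehicle ctrl = % inhibition. Genetically altered strain (cell-cycle control).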

[9] = NCI Yeast Anticancer Drug Screen. Data for the cln2 rad14 strain (AID 165);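 also: 0% = growth equal to vehicle treated cultures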; details: S. cerevisiae cln2 rad14 strain, stronger effect = higher value
How it was run: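 Growth inhibition, relative to vehicle-treated controls, is the read-out. The test organism is a yeast strain with defined genetic alterations, cln2 rad14.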

[10] = NCI Yeast Anticancer Drug Screen. Data for the bub3 strain (AID 167); details: S. cerevisiae bub3 mutant strain, stronger effect = higher value
How it was run: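 Whole-cell yeast assay. The mutant strain was incubated with compounds, and growth inhibition was determined by comparison with vehicle-treated cells.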

[11] = NCI Yeast Anticancer Drug Screen. Data for the wt2 strain (AID 169);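 also: 0% = growth of vehicle-treated yeast cultures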; details: S. cerevisiae wt2 strain growth inhibition, stronger effect = higher value
How it was run: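 Compound exposure of yeast; growth compared with vehicle controls; inhibition reported.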

[12] = NCI Yeast Anticancer Drug Screen. Data for the mlh1 strain (AID 171);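 also: 0% = growth of vehicle-treated control cultures of the same strain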; details: S. cerevisiae mlh1 strain growth inhibition, stronger effect = higher value
How it was run: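 Compounds are applied to a genetically altered yeast strain, and its growth is compared with that of vehicle-treated cultures to give percent inhibition.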

[13] = NCI Yeast Anticancer Drug Screen. Data for the sgs1 strain (AID 173);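 also: 0% = growth of vehicle-only control cultures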; details: S. cerevisiae sgs1 mutant, stronger effect = higher value
How it was run: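 Compounds applied to genetically altered yeast; growth compared with vehicle-treated cultures to give % inhibition.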

[14] = NCI Yeast Anticancer Drug Screen. Data for the mlh1 rad18 strain (AID 175); details: S. cerevisiae mlh1 rad18 strain growth inhibition, stronger effect = higher value
How it was run: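 Cells of a genetically altered yeast strain, deficient in DNA damage repair, were treated with compound. Their growth was then compared with that of vehicle-treated cultures to give inhibition.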

[15] = NCI Yeast Anticancer Drug Screen. Data for the rad18 strain (AID 177); details: S. cerevisiae rad18 mutant growth inhibition, stronger effect = higher value
How it was run: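 Compounds are applied to a repair-deficient yeast strain, and growth is compared with that of vehicle-treated cultures to give percent inhibition.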

[16] = NCI Yeast Anticancer Drug Screen. Data for the rad52 strain (AID 147);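 also: 0% = growth of vehicle-treated control cultures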; details: S. cerevisiae rad52 mutant growth inhibition, stronger effect = higher value
How it was run: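 DNA repair-defective yeast; compound exposure; growth scored against vehicle controls.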

[17] = at 5.0 µM (retest, dose inferred, filed as 0.5)
[18] = at 50.0 µM (retest, dose inferred, filed as 5.0)

Measured: growth inhibition

COC(=O)C(F)C(Br)C(=O)OC (stereo unspecified)
inactive: [1]; at 1.2 µM -3% | [2]; at 1.2 µM 28% | [3]; at 1.2 µM 16% | [4]; at 1.2 µM -5% | [4]; at 3.7 µM 60% | [5]; at 1.2 µM 20% | [6]; at 1.2 µM 5% | [6]; at 3.7 µM 67% | [7]; [17] 8% | [7]; [18] 12% | [8]; at 1.2 µM 43% | [9]; [17] 5% | [9]; [18] -42% | [10]; at 1.2 µM 64% | [10]; [17] 11% | [10]; [18] -21% | [11]; at 1.2 µM 55% | [12]; at 1.2 µM 66% | [13]; at 1.2 µM 48% | [15]; at 1.2 µM 29%
active: [1]; at 3.7 µM 74% | [1]; at 11.0 µM 97% | [1]; at 33.0 µM 98% | [1]; at 100.0 µM 99% | [2]; at 3.7 µM 90% | [2]; at 11.0 µM 97% | [2]; at 33.0 µM 98% | [2]; at 100.0 µM 97% | [3]; at 3.7 µM 82% | [3]; at 11.0 µM 98% | [3]; at 33.0 µM 99% | [3]; at 100.0 µM 99% | [4]; [17] 88% | [4]; at 11.0 µM 96% | [4]; at 33.0 µM 98% | [4]; [18] 99% | [4]; at 50.0 µM 90.8% | [4]; at 100.0 µM 98% | [5]; at 3.7 µM 73% | [5]; [17] 93% | [5]; at 11.0 µM 95% | [5]; at 33.0 µM 98% | [5]; [18] 100% | [5]; at 50.0 µM 93% | [5]; at 100.0 µM 99% | [6]; at 11.0 µM 93% | [6]; at 33.0 µM 97% | [6]; at 100.0 µM 96% | [7]; at 50.0 µM 92.5% | [8]; at 3.7 µM 91% | [8]; at 11.0 µM 97% | [8]; at 33.0 µM 98% | [8]; at 100.0 µM 100% | [9]; at 50.0 µM 84.2% | [10]; at 3.7 µM 94% | [10]; at 11.0 µM 98% | [10]; at 33.0 µM 99% | [10]; at 50.0 µM 91.4% | [10]; at 100.0 µM 97% | [11]; at 3.7 µM 95% | [11]; at 11.0 µM 98% | [11]; at 33.0 µM 99% | [11]; at 100.0 µM 100% | [12]; at 3.7 µM 96% | [12]; at 11.0 µM 98% | [12]; at 33.0 µM 99% | [12]; at 100.0 µM 99% | [13]; at 3.7 µM 95% | [13]; at 11.0 µM 98% | [13]; at 33.0 µM 99% | [13]; at 100.0 µM 99% | [14]; [17] 94% | [14]; [18] 98% | [14]; at 50.0 µM 90% | [15]; at 3.7 µM 88% | [15]; at 11.0 µM 98% | [15]; at 33.0 µM 92% | [15]; at 100.0 µM 98%

C/C(=N\N=C(N)N)C(CN1CCOCC1)C(c1ccccc1)c1c(O)c2ccccc2oc1=O (stereo unspecified)
active: [4]; [17] 78% | [4]; [18] 78% | [4]; at 50.0 µM 86.5% | [4]; at 100.0 µM 94% | [5]; at 50.0 µM 80.7% | [6]; at 100.0 µM 93% | [7]; [17] 88% | [7]; [18] 88% | [7]; at 50.0 µM 86% | [9]; at 50.0 µM 85.5% | [10]; at 50.0 µM 77.8% | [12]; at 100.0 µM 96% | [13]; at 100.0 µM 97% | [15]; at 100.0 µM 93%
inactive: [1]; at 1.2 µM 2% | [1]; at 3.7 µM -2% | [1]; at 11.0 µM -3% | [1]; at 33.0 µM 3% | [1]; at 100.0 µM 42% | [2]; at 1.2 µM -6% | [2]; at 3.7 µM -3% | [2]; at 11.0 µM -6% | [2]; at 33.0 µM -3% | [2]; at 100.0 µM 10% | [3]; at 1.2 µM 1% | [3]; at 3.7 µM -2% | [3]; at 11.0 µM 0% | [3]; at 33.0 µM 37% | [3]; at 100.0 µM 48% | [4]; at 1.2 µM 3% | [4]; at 3.7 µM 5% | [4]; at 11.0 µM -15% | [4]; at 33.0 µM 21% | [5]; at 1.2 µM 1% | [5]; at 3.7 µM 1% | [5]; [17] 59% | [5]; at 11.0 µM -3% | [5]; at 33.0 µM 8% | [5]; [18] 59% | [5]; at 100.0 µM 51% | [6]; at 1.2 µM 4% | [6]; at 3.7 µM 1% | [6]; at 11.0 µM -2% | [6]; at 33.0 µM 6% | [8]; at 1.2 µM 0% | [8]; at 3.7 µM 7% | [8]; at 11.0 µM 2% | [8]; at 33.0 µM 18% | [8]; at 100.0 µM 48% | [9]; [17] 7% | [9]; [18] 7% | [10]; at 1.2 µM 5% | [10]; at 3.7 µM 4% | [10]; [17] 31% | [10]; at 11.0 µM 18% | [10]; at 33.0 µM 47% | [10]; [18] 31% | [10]; at 100.0 µM 43% | [12]; at 1.2 µM -2% | [12]; at 3.7 µM -8% | [12]; at 11.0 µM -7% | [12]; at 33.0 µM 40% | [13]; at 1.2 µM -1% | [13]; at 3.7 µM -3% | [13]; at 11.0 µM 0% | [13]; at 33.0 µM 42% | [14]; [17] 57% | [14]; [18] 57% | [14]; at 50.0 µM 49.2% | [15]; at 1.2 µM -3% | [15]; at 3.7 µM -9% | [15]; at 11.0 µM -12% | [15]; at 33.0 µM 13%

C/C(CCl)=N/NC1=NC(c2ccccc2Cl)P(=O)(NCCCNP2(=O)SC(N/N=C(/C)CCl)=NC2c2ccccc2Cl)S1 (stereo unspecified)
inactive: [16]; at 1.2 µM -2% | [16]; at 3.7 µM -2% | [16]; at 11.0 µM -2% | [16]; at 33.0 µM 5% | [16]; at 100.0 µM 8% | [2]; at 1.2 µM 0% | [2]; at 3.7 µM 2% | [2]; at 11.0 µM 10% | [2]; at 33.0 µM 43% | [2]; at 100.0 µM 33% | [4]; at 1.2 µM 4% | [4]; at 3.7 µM 4% | [4]; [17] -21% | [4]; at 11.0 µM 23% | [4]; at 33.0 µM 38% | [4]; [18] 8% | [4]; at 100.0 µM 34% | [5]; at 1.2 µM -4% | [5]; at 3.7 µM -4% | [5]; [17] -12% | [5]; at 11.0 µM -6% | [5]; at 33.0 µM -5% | [5]; [18] 2% | [5]; at 100.0 µM -1% | [6]; at 1.2 µM 0% | [6]; at 3.7 µM -1% | [6]; at 11.0 µM -4% | [6]; at 33.0 µM 2%
active: [4]; at 50.0 µM 96% | [5]; at 50.0 µM 96.3%
